An excerpt weighted towards active compounds, which were near 19% of everything screened.
TDP1 cell noCPT: qHTS for Inhibitors of human tyrosyl-DNA phosphodiesterase 1 (TDP1): qHTS in cells in absence of CPT; DT40 Tdp1-/- hTDP1 cells, no CPT, ATP luminescence, 48 h; Potency, µM (titrated, usually from 46.2 µM), actives largely listed as inhibitors; actives 15% (n = 420,000); AID 686978, 2013; note: nearly all actives have a fitted effect of over 55% in size
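DT40 Tdp1-/-;hTDP1 cells, no CPT (DMSO vehicle only), 400 cells/well; compounds pin-transferred; ≥48 hr, 37 °C; CellTiter-Glo 30 min RT dark, luminescence read.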
IL1B secr inh: qHTS for Inhibitors of Inflammasome Signaling: IL-1-beta AlphaLISA Primary Screen. activity change, % at 57.5 µM. actives 4.7% (n = 360,000). THP-1 LPS/ATP IL-1B secretion, AlphaLISA, 16 h; hits give low values. AID 743279, 2014; in the data active = activity change below about -50%; inconclusive = mostly about -30% to -49%
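Secreted IL-1B measured by AlphaLISA bead assay after 16 h compound exposure of THP-1 cells; compounds (final up to 57.5 uM) added 1 h before LPS (250 ng/mL) and ATP (1.25 mM) stimulation; lower signal means less secretion.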
HT1080NT lethal: qHTS for induction of synthetic lethality in tumor cells producing 2HG: qHTS for the HT-1080-NT fibrosarcoma cell line; Potency, µM (top dose mostly 46.1 µM), actives largely listed as cytotoxic; AID 686970, 2013; actives 1.6% (n = 360,000); HT-1080-NT fibrosarcoma viability, CellTiter-Glo ATP luminescence, 48 h;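 note: NT is the 2HG producing partner of a matched IDH1 knockdown line; nearly all actives have a fitted effect of over 55% in size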
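HT-1080-NT; 750 cells/well; 5% FBS RPMI; 48 h compound, 37 degrees C; CellTiter-Glo luminescence; curve fitting and curve-class assignment.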
HT1080 IDH1KD tx: qHTS for induction of synthetic lethality in tumor cells producing 2HG: qHTS for the HT-1080-IDH1KD cell line; HT-1080 IDH1 knockdown viability, ATP luminescence, 48 h; AID 686971, 2013; actives 2% (n = 360,000); Potency, µM (series often up to 46.1 µM), hits mostly cytotoxic
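IDH1KD HT-1080 cells, 750/well, RPMI + 5% FBS; compound pinned after 2 h settling; 48 h, 37 °C; CellTiter-Glo luminescence; % activity normalised to DMSO and no-cell wells; curves fitted, classed by r2 and efficacy.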
DT40 TDP1 CPT: qHTS for Inhibitors of human tyrosyl-DNA phosphodiesterase 1 (TDP1): qHTS in cells in presence of CPT; chicken DT40 Tdp1-/-;hTDP1 cells + 20 nM CPT, ATP luminescence, 48 h; Potency, µM (doses to about 46.2 µM), usual class: inhibitors; actives 12% (n = 420,000); AID 686979, 2013; note: nearly all actives have a fitted effect of over 55% in size
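Chicken DT40 Tdp1-/- cells complemented with human TDP1, 400 cells/well, exposed to compounds plus 20 nM camptothecin for at least 48 h at 37 C; viability read as ATP content by CellTiter-Glo luminescence.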
A number is an active result; n = inactive; u = inconclusive; x = no result shown. Unless noted, calls come from the whole dose curve; as a rule, active = well fitted curve in the direction sought with a large enough effect; inconclusive = small, poorly fitted or top-dose-only effect, or another doubt; inactive = no such curve, though single readings can be large; an effect the other way counts as inactive or inconclusive.

SMILES	TDP1 cell noCPT	IL1B secr inh	HT1080NT lethal	HT1080 IDH1KD tx	DT40 TDP1 CPT
Cn1c(=O)n(C)c2cc(NS(=O)(=O)c3ccc(F)cc3)c(NCc3ccccc3)cc21	15µM	x	x	x	9.2µM
COc1ccccc1N(C)S(=O)(=O)c1ccc(C(=O)OCC(=O)N2CCC2)cc1	u	n	u	16µM	u
CNC(=O)Nc1cccc(-c2ccnc(C)n2)c1	n	n	n	n	n
CCCNC(=O)c1ccc2c(c1)C1C3CCC(C3)C1C(c1ccccc1)N2 (configuration not stated)	u	u	n	n	21µM
Cc1cc(C)c(C)c(S(=O)(=O)NCC(=O)Nc2ccccc2F)c1C	n	n	n	n	n
Cc1nc2ncnn2c(C)c1CCC(=O)NCCc1ccccc1	n	n	n	n	u
COC(=O)C1C(O)CC[C@@H]2CN3CCc4c([nH]c5ccccc45)C3C[C@@H]12 (some centres not stated)	n	x	x	x	n
Nc1nnc(COc2ccccc2)s1	n	n	n	n	n
COCCCNC(=O)CSc1nc(-c2ccc(OC)c(OC)c2)[nH]c1-c1ccc(F)cc1	n	x	x	x	n
CCC1CN(C(=O)N2CCC(C(=O)NCc3ccccc3OC)CC2)c2cc(C)ccc2O1 (configuration not stated)	u	n	n	n	16µM
COc1ccc(S(=O)(=O)N2CCN(C(=O)COc3ccc4c(C)cc(=O)oc4c3)CC2)cc1	u	n	n	n	u
CN(C)c1ccnc(Oc2ccc(C(C)(C)C)cc2)c1C#N	16µM	n	u	u	u
COCC(=O)N1CCC2(CCCN(c3ncccn3)C2)CC1	n	x	x	x	n
CCCc1cnc(Nc2nc(C(N)Cc3ccc(C(F)(F)F)cc3)cs2)nc1 (configuration not stated)	21µM	u	16µM	u	u
COc1cc(OC)c(NC(=O)Nc2ccc3c(c2)N(C)C(=O)c2ccccc2S3)cc1Cl	5.8µM	x	x	x	5.8µM
CCOC(=O)c1sc2nc(CSc3ccccc3)nc(N3CCC(C(N)=O)CC3)c2c1C	23µM	-116	u	23µM	u
COc1ccc(C2CC3(CC(C)(C)NC(=S)N3)Oc3cc(O)cc(C)c32)cc1OC (configuration not stated)	u	n	n	n	u
CCC1=NN(C(=O)c2ccc(Br)cc2)C(O)(c2ccc(C)cc2)C1 (configuration not stated)	5.2µM	n	n	n	5.2µM
CN(C(=O)c1cccc(NC(=O)C2CCN(C(=O)OC(C)(C)C)CC2)c1)C1CCCCC1	13µM	n	n	n	21µM
Nc1ccc2nn(-c3ccccc3)nc2c1	n	n	n	n	n
COc1ccccc1C(=O)Nc1nc2ccccc2[nH]1	1.8µM	n	1.5µM	1.3µM	4.6µM
Cc1ccc(S(=O)(=O)C2(C(=O)Nc3ccc(Cl)c(C(F)(F)F)c3)CC2)cc1	16.4µM	x	x	x	u
CCCCn1c(SCC(=O)Nc2ccc(F)cc2)nc2c(sc3ccccc32)c1=O	n	x	x	x	n
O=C(Nc1ccc(N2CCOCC2)cc1Cl)C1CCN(C(=O)OCc2ccccc2)CC1	16.4µM	n	u	u	u
CCc1nc2ccc(C(=O)NCCCn3ccnc3)cn2c1N(C)Cc1ccc(N(C)C)cc1	n	n	n	n	u
SMILES	TDP1 cell noCPT	IL1B secr inh	HT1080NT lethal	HT1080 IDH1KD tx	DT40 TDP1 CPT
O=C(Oc1c(CN2CCOCC2)cc(Cl)c2cccnc12)c1ccccc1F	4.6µM	n	u	u	3.7µM
COCCCNC(=O)c1cn(C)c(=O)c2c1c1ccccc1n2C	n	n	n	n	n
CN(CCCC(=O)O)S(=O)(=O)c1ccc2c(c1)C(=O)c1cc(S(=O)(=O)N(C)CCCC(=O)O)ccc1-2	n	n	n	n	n
Cc1ccccc1NC(=O)CCNS(=O)(=O)c1cccc2nsnc12	n	n	n	n	n
CCOc1ccc(CCNC(=O)COC(=O)C2CC2)cc1OCC	n	n	n	n	n
Cc1cc2nn(-c3cccc4ccccc34)nc2cc1N	18µM	n	n	n	21µM
COc1ccc(CC(=O)OCC(=O)Nc2ccc(N3CCOCC3)cc2)cc1	n	n	n	n	n

High-throughput results: PubChem BioAssay, National Center for Advancing Translational Sciences (NCATS)
